Source: PubChem BioAssay
A number with no mark means an inactive call. The rule behind the calls is not given here.

What follows are compounds tested against Pantothenate synthetase (Mycobacterium tuberculosis (strain ATCC 25618 / H37Rv)) (UniProt P9WIL5) (assay: Recombinant Mtb pantothenate synthetase (PanC) inhibitors, coupled enzyme, confirmatory (AID 375;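 note: 0% = full reaction with vehicle and 100% = no enzyme background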)). Conditions: coupled enzyme assay; at 10 µM, stronger effect = higher value.
Pantothenate synthetase (Mycobacterium tuberculosis (strain ATCC 25618 / H37Rv)), sequence (P9WIL5 whole entry, looked up): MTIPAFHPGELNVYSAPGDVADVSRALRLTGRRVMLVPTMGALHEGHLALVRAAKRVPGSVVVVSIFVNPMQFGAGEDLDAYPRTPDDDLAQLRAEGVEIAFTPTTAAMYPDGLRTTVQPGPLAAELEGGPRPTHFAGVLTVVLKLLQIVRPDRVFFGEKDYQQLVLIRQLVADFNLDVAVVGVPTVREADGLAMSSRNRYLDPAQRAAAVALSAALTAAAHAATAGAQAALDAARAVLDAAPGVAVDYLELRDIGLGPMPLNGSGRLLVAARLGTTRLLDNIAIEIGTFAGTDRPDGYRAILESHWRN

Row | Structure (SMILES) | inhibition [%]
1 | O=C(c1ccc(Cl)c(F)c1F)N1CCCC1 | 3
2 | Cc1onc(-c2ccccc2)c1C(N)=O | 0
3 | CCOC(=O)c1sc2nc(C)cc(C)c2c1N | 0
4 | CCN(CC)C(=O)C1CCCN(Cc2ccc(N(C)C)cc2)C1 (stereo not given) | 1
5 | Nc1ccc(C(=O)OCCCc2nc3ccccc3[nH]2)cc1 | 3
6 | COc1ccccc1C1C(C#N)=C(N)Oc2cc(C)n(Cc3ccccn3)c(=O)c21 (stereo not given) | 1
7 | COc1ccccc1C1CC(c2ccc(C)cc2)Nc2ncnn21 (stereo not given) | 3
8 | Cc1ccc(C(c2sc3ncnn3c2O)N2CC(C)CC(C)C2)cc1 (stereo not given) | 0
9 | O=c1c2c3nc4ccccc4nc3n(CC3CCCO3)c2ncn1CCc1ccccc1 (stereo not given) | 9
10 | COc1ccc(NC(=O)CSc2nnc(-c3ccccc3)n2N)cc1 | 0
11 | CCOc1cc(NC(=O)c2ccco2)c(OCC)cc1NC(=O)Cc1cccc(OC)c1 | 8
12 | O=C(C1CCN(S(=O)(=O)c2ccc(-n3cnnn3)cc2)CC1)N1CCN(c2ccccc2)CC1 | 11
13 | C=C(C)Cn1c(N2CCN(CC)CC2)nc2c1c(=O)[nH]c(=O)n2C | 0
14 | CC[C@H]1CN2CCc3cc(OC)c(OC)cc3[C@@H]2C[C@@H]1C[C@H]1NCCc2cc(OC)c(OC)cc21 | 0
15 | Cc1ccc(-c2[nH]nc3c2C(c2ccc(OC(=O)N4CCOCC4)cc2)C(C#N)=C(N)O3)cc1 (stereo not given) | 2
16 | CC(C)=CCCC(C)NC(=O)NC1CCCCC1 (stereo not given) | 0
17 | O=C(c1cccc2c1C(=O)N(Cc1cccnc1)C2)N1CCN(c2ccccc2)CC1 | 8
18 | O=c1oc2ccccc2cc1NCc1ccccc1O | 0
19 | COc1ccc(C(=O)Nc2cccnc2)cc1C(=O)Nc1cccnc1 | 0
20 | CC1(C)COCN1S(=O)(=O)c1ccc(C(=O)Nc2nnc(-c3ccc(Cl)s3)o2)cc1 | 4

Row | Structure (SMILES) | inhibition [%]
21 | CCOc1ccc(CCNC(=O)CCc2nc(-c3ccc(OC)cc3)no2)cc1OCC | 0
22 | O=C(c1ccc(Cl)cc1)N1CCCOC1 | 4
23 | Cn1cc(NC(=O)c2cc(NC(=O)c3cc(NC=O)cn3C)cn2C)cc1C(=O)NCCC(=N)N | 10
24 | CCC1CCc2c(sc3ncnc(N4CCOCC4)c23)C1 (stereo not given) | 0
25 | COCCN1C(=O)c2oc3c(C)cc(C)cc3c(=O)c2C1c1cccc(O)c1 (stereo not given) | 5
26 | CCOC(=O)Cn1c(CN2CCN(c3cccc(Cl)c3)CC2)nc2c1c(=O)[nH]c(=O)n2C | 0
27 | CC(C)CC(OC(=O)c1cccs1)C(=O)NCc1ccco1 (stereo not given) | 0
28 | O=c1[nH]c(SCc2cc(=O)n3ccccc3n2)nc2c1CCC2 | 4
29 | CC1CCCN(C(=O)c2cc3c(-c4ccc(Cl)cc4)nn(C)c3s2)C1 (stereo not given) | 4
30 | COc1cccc(-n2ccnc2SCC(=O)N2CCc3ccccc32)c1 | 0
31 | COc1cc(NC(=O)CSCc2cnn(-c3ccccc3)c2-n2cccc2)cc(OC)c1 | 6
32 | O=C(CSc1nccn1-c1cccc(Cl)c1)NC1CCCC1 | 0
33 | CC(C)(C)NC(=O)COC(=O)c1ccc(O)cc1 | 0
34 | CC1(C)NC(=O)N(CC(O)COc2ccc(-c3ccccc3)cc2)C1=O (stereo not given) | 0
35 | N#CCSc1nc(-c2ccccc2)cs1 | 0
36 | CCOc1ccc(S(=O)(=O)NCC2CCCO2)c2cccnc12 (stereo not given) | 0
37 | COc1ccccc1C(O)P(=O)(OC(C)C)c1ccc(N(C)C)cc1 (stereo not given) | 0
38 | CCN1CCN(c2nc3c(C)cccn3c(=O)c2/C=C(\C#N)S(=O)(=O)c2ccccc2)CC1 | 0
39 | CCOc1cc(C2NC(=O)N(C)C(C)=C2C(=O)OC)cc(Br)c1O (stereo not given) | 0
40 | COc1cc(-c2nnc(SCC(=O)c3ccc(C)cc3)o2)cc(OC)c1OC | 0
